Hit rate of the full screen: of about 68,000 compounds, about 2,700 (4%) showed an effect of 50% or more. This is one part of a sample in which strong results are shown more often than they occur.

In the experiment the test system is Plasmodium berghei. Kind of experiment: Screen against P. berghei liver stage (PbLuc), transformed with Luciferase, at 2uM. Type of experiment: functional, HepG2. The following applies: tested at 2 uM.
On to `O=C(CCCc1ncc(-c2ccccc2)o1)N1CCN(CCO)CC1`, for which the INHIBITION was found to be 56.67%.

Take `O=C(NCc1ccco1)[C@H]1C[C@H]2OCC[C@H]2N(C(=O)c2ccnnc2)C1`: the INHIBITION amounted to -14.65%.

Consider `CCn1ccnc1CN(C)Cc1nc(Cc2ccccc2F)no1`, for which the INHIBITION came out at 36.34%.

Take `CN(Cc1ccco1)C[C@H]1OC[C@@H]2CCN(Cc3cccs3)C[C@@H]21`: the INHIBITION is given as -2.83%.

Take `CNc1ncc(CN(C)C(=O)c2cccc(CC3CCNCC3)c2)cn1`: the INHIBITION stood at 52.98%.

As to `CN1CCC(N(C)C(=O)CCc2ccc(F)c(F)c2)C1=O` (configuration not stated), the INHIBITION is listed as 20.14%.

Turning to `c1cnc(N2CCC3(CN(CC4CCOC4)C3)C2)nc1` (configuration not stated), the INHIBITION is reported as 24.54%.

On to `O=C(Nc1ccccc1C(=O)NCCN1CCOCC1)c1ccco1`, for which the INHIBITION is -4.93%.

For `Cc1noc(-c2ccc(N3CCCC(C(=O)N4CCSCC4)C3)nc2)n1` (configuration not stated), the INHIBITION is -13.24%.

Regarding `CCn1ccnc1CN1CCN(CC(O)CN2CCOCC2)CC1` (configuration not stated), the INHIBITION was 38.68%.

Turning to `CCc1c(C)nc2ccccc2c1N1CCC(C(=O)NC)CC1`, the INHIBITION came out at 5.28%.

For `CCOC(=O)CCCNC(=O)CN1CCN(c2ncccn2)CC1`, the INHIBITION is given as 6.56%.

As for `O=C(Nc1cc(-c2ccccc2)on1)N1CCN(CCO)CC1`, the INHIBITION is 45.19%.

Consider `Cc1cccnc1CN1CCN(C(=O)CCn2ccc(=O)[nH]c2=O)CC1`, for which the INHIBITION is given as 35.88%.

As for `CCCc1[nH]n(C)c(=N)c1-c1ccc2c(c1)OCO2`, the INHIBITION is reported as 5.92%.

With `CCn1cc(CN2CCN(CC(O)c3ccc(C)cc3C)CC2)c(C)n1` (configuration not stated), the INHIBITION is 54.9%.

Consider `N#Cc1ccc(N2CCCC3(CCC(=O)N3CC3CC3)CC2)nc1` (configuration not stated), for which the INHIBITION was found to be -16.78%.

Turning to `CN1CCN(Cc2cn3c(n2)CN(C2CCOCC2)CC3)CC1`, the INHIBITION is 20.01%.

Regarding `CCN1CCC(Cn2ccc3ccc(C(=O)OC)cc3c2=O)C1` (configuration not stated), the INHIBITION amounted to 39.26%.

Regarding `CC(C)c1nc(C2CCCN2CC(=O)N2CCc3ccccc32)no1` (configuration not stated), the INHIBITION is on record as 30.91%.

Turning to `CC(C)NC(=O)CS(=O)(=O)Cc1cc(Cl)c2c(c1)OCCO2`, the INHIBITION is 14.82%.

For the compound `Cn1cc(CN2CC[C@@H](NS(C)(=O)=O)[C@@H]2Cc2cccnc2)cn1`, the INHIBITION came out at -28.13%.

With `Cc1cnc(N2CC3(CCN(C(=O)c4ccoc4)C3)C2)nc1`, the INHIBITION stood at -18.49%.

For `NCC1[C@H]2CN(Cc3cccc(Cl)c3)C[C@@H]12` (some centres not stated), the INHIBITION came out at 45.77%.

As for `COc1ccccc1CN1CC[C@H]2C[C@@H](C(=O)N3CCCC3)O[C@H]2C1`, the INHIBITION is 52.4%.

With `CC(C)c1[nH]c2ncccc2c1CN1CCC(O)CC1`, the INHIBITION amounted to 14.73%.

Consider `COc1ccc(C)c2c1N(C(=O)c1cnc(C)s1)CCC2`, for which the INHIBITION was determined as 18.01%.

With `CN(Cc1cccs1)c1cc(N2CCCC2CO)ncn1` (configuration not stated), the INHIBITION was found to be -25.71%.

`CCc1ncc2c(n1)CN(c1nnc(C)c(C)c1C#N)CC2`: the INHIBITION came to 23.43%.

`COCCN1CCCn2cnc(CNC(=O)N(C)C)c2C1`: the INHIBITION came out at 2.33%.

In the case of `c1coc(CN2CCO[C@@]3(CCC[C@@H]3COCc3nccs3)C2)c1`, the INHIBITION is reported as 54.25%.

Consider `O=C(CSc1nnc(N2CCNCC2)s1)Nc1ccccc1`, for which the INHIBITION is given as 48.59%.

In the case of `Fc1cccc(Cl)c1CN1CCn2c(nnc2C2CC2)C1`, the INHIBITION is recorded as 7.67%.

As to `CS(=O)(=O)NCc1n[nH]c2c1CCN(C(=O)c1ccsc1)C2`, the INHIBITION was found to be 19.56%.

Turning to `Cc1cc(C)cc(OCC(=O)NC2CCN(S(C)(=O)=O)CC2)c1`, the INHIBITION stood at -50.23%.

As for `CCOc1ccccc1CNC(=O)N(CC)C(C)c1cccnc1` (configuration not stated), the INHIBITION was 21.97%.

Take `Cc1noc(C)c1CN1CC2(CCN(C(=O)c3c[nH]cn3)C2)CC1=O` (configuration not stated): the INHIBITION was determined as 47.35%.

Consider `Cc1cc(C)cc(CCC(=O)N(C)CCc2cn[nH]c2)c1`, for which the INHIBITION is on record as -4.26%.

As to `COc1ccccc1C1CCCN1CC(=O)N1CCC(C(N)=O)CC1` (configuration not stated), the INHIBITION stood at 50.32%.

Regarding `CCN(C)C(=O)c1ccc2c(c1)C(c1nc[nH]n1)CN2S(C)(=O)=O` (configuration not stated), the INHIBITION came to 53.55%.

For the compound `Cn1ccc(C(=O)NCCOc2ccc3c(c2)OCO3)cc1=O`, the INHIBITION is 25.78%.

Consider `O=C([C@H]1C[C@H]2OCC[C@H]2N(CCc2ccccc2)C1)N1CCCCO1`, for which the INHIBITION is recorded as -10.8%.

In the case of `O=C(c1ccnnc1)N1CCC2(CC1)CN(c1ccccn1)CCO2`, the INHIBITION was -0.91%.

Regarding `CC(=O)N1CCN(C(=O)c2cnn(-c3ccccc3Cl)c2)CC1`, the INHIBITION is -90.79%.

On to `Cc1ccc(S(=O)(=O)NC(=O)CCOCC(C)C)s1`, for which the INHIBITION worked out at -13.12%.

Consider `O=C1O[C@@H]2CN(C3CCOCC3)C[C@@H]2N1CCc1cccc(Cl)c1`, for which the INHIBITION was 19.46%.

Consider `CCN1CC(COc2ccccc2)Oc2ncccc2S1(=O)=O` (configuration not stated), for which the INHIBITION was 55.73%.

Turning to `Cc1ccnc(OC[C@]23COC[C@H]2CN(C(=O)Cc2ccsc2)C3)n1`, the INHIBITION is 11.1%.

`O=C(Nc1cc(CSCCO)ccn1)c1ccc(Cl)o1`: the INHIBITION was -32.88%.

Regarding `CC1N(C)C(=O)COC12CCN(C(=O)Cc1ccsc1)CC2` (configuration not stated), the INHIBITION came to 2.18%.

Take `O=C1CCCN1Cc1nnc(SCc2ccc3c(c2)CCC3)o1`: the INHIBITION was determined as 52.31%.

As to `O=C(c1cnc(-c2cnccn2)s1)N1CCCC(n2cccn2)C1` (configuration not stated), the INHIBITION is 35.65%.

Source of the values: ChEMBL document CHEMBL4513216, “Probing the Open Global Health Chemical Diversity Library for Multistage-Active Starting Points for Next-Generation Antimalarials” (ACS Infect Dis, 2020).
